Data: PMC7819943, “Rice protein-binding microarrays: a tool to detect cis-acting elements near promoter regions in rice”
Whole data set: some 39,000 sequences, median “fluorescence intensity (a.u.)” near 4,300, cut for the highest 2% near 39,000. The sample holds the highest values, similar sequences and a random draw of the others, so the mix is not that of the screen.

Target: T1, OsSMF1 (Oryza sativa, UniProt Q6ZLB0 1-436)
T1 sequence: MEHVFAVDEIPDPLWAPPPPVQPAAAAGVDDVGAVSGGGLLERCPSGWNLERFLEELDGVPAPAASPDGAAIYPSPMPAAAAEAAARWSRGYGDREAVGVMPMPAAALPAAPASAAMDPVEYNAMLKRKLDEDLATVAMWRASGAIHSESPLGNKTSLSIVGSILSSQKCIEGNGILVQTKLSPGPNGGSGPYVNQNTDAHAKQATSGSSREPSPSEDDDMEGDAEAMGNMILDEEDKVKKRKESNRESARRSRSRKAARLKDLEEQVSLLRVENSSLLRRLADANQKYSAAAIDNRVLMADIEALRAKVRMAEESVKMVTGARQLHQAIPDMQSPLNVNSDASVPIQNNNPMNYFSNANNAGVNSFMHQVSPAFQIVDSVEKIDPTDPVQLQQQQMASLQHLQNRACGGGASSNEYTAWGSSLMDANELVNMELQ
Experiment: protein-binding microarray (RPBM); PBS, 2% BSA, 51.3 ng/ul salmon testes DNA, 50 uM zinc acetate, 200 nM TF, 25 C, 1 h; high values mean tight binding
Details: protein: recombinant; tags: N-terminal polyhistidine and DsRed monomer fusion (pET32a); chain copies: 2; label: CyDye5-dUTP incorporated in the synthesized complementary strand; 3' TTTTT single-stranded linker to array surface; dsDNA, one strand shown
How it was run: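 Per-feature fluorescence intensity (arbitrary units), read on an Axon 4000B scanner, is the binding signal. Transcription factors carrying an N-terminal polyhistidine tag and DsRed fusion were expressed in E. coli BL21-CodonPlus and purified on Ni–NTA. A custom Agilent array, made double-stranded by primer extension with Cy5-dUTP and blocked with 2% BSA, was incubated with 200 nM protein in PBS, 2% BSA, salmon testes DNA and 50 µM zinc acetate at 25 °C for 1 h and then washed.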

Row | Sequence | binding signal
1 | TTTCACCCGGGACTAAAGATCGCTATCTTTAGTCCCGGATCGGAGTCACCTAGTGCAG | 52600 fluorescence intensity (a.u.)
2 | CTCGCGTCGCCACGCAACTTAATTAATTTAGCCCCTAATTCGGAGTCACCTAGTGCAG | 3640 fluorescence intensity (a.u.)
3 | ATTTGATAAATGGGATGCCACGTGTACACCACGTCAACAGCGGAGTCACCTAGTGCAG | 31000 fluorescence intensity (a.u.)
4 | CCACCGGAAACAGGGAAGAAGAGGGGTCGAGAAAGGGGAGCGGAGTCACCTAGTGCAG | 4020 fluorescence intensity (a.u.)
5 | GTTGTCAAATGAGTCAATTAGATATTTCCAACCCACACTACGGAGTCACCTAGTGCAG | 4900 fluorescence intensity (a.u.)
6 | CAAACGGGACGAATTCCTAACCCTCGTCATCCGTCCCTTCCGGAGTCACCTAGTGCAG | 4710 fluorescence intensity (a.u.)
7 | GGGGTGAGGTGAGGTTACCACGTCGGCGACGGTGAGGAAGCGGAGTCACCTAGTGCAG | 6110 fluorescence intensity (a.u.)
8 | CCCCTACTATTTTCTAGGCTAGGAAGCGTGCGATCTTTTCCGGAGTCACCTAGTGCAG | 3240 fluorescence intensity (a.u.)
9 | AATGGGGCTATAGGTAATTATGCTTAGAAGTCCGGTTCATCGGAGTCACCTAGTGCAG | 5130 fluorescence intensity (a.u.)
10 | CCCTTCCTTCCTTCCTTTGCATCATCATCATCAACCCAATCGGAGTCACCTAGTGCAG | 4440 fluorescence intensity (a.u.)
11 | TCGGCATGGGCGGTGGCGCTGGCGCGTCCTCCGATCCCGTCGGAGTCACCTAGTGCAG | 19900 fluorescence intensity (a.u.)
12 | TCCCCTCGCGGCGAACGCGCGCGCGCAACGAGAAGCCAAGCGGAGTCACCTAGTGCAG | 3200 fluorescence intensity (a.u.)
13 | ACAGGGTTGCCAAGCTCTTACTCAACCTAAACCACCAGAACGGAGTCACCTAGTGCAG | 3200 fluorescence intensity (a.u.)
14 | CCATTGATTGATTATCAGTGGGCGTAATCATCAGTCTAAACGGAGTCACCTAGTGCAG | 42100 fluorescence intensity (a.u.)
15 | CTCTCCTCTTTGCATGCATTCCTCCTGCCAAGAGTGCTGACGGAGTCACCTAGTGCAG | 3400 fluorescence intensity (a.u.)
16 | TAGTTTCACTTATTATTTATTTCAGTAAAAGAAAGTTTCCCGGAGTCACCTAGTGCAG | 3690 fluorescence intensity (a.u.)
17 | CTTCTTCGGGCCTTCTTTCAGAACTTTGGGTGGGCCTCACCGGAGTCACCTAGTGCAG | 64300 fluorescence intensity (a.u.)
18 | GATGTCTTTAAAGAGGATTATATGAAATTTGAGATGAAATCGGAGTCACCTAGTGCAG | 3610 fluorescence intensity (a.u.)
19 | AAGTTATACTTAAAGTATTATAAATAATAAAGTAAGTCACCGGAGTCACCTAGTGCAG | 34100 fluorescence intensity (a.u.)
20 | CACTAGCTTGTTATATTTACGTGGCACACTTTGATGAGTACGGAGTCACCTAGTGCAG | 11500 fluorescence intensity (a.u.)
21 | TTAGGCCTCTCACAGTGCTCTTAGCTGGACCGGTGCTACACGGAGTCACCTAGTGCAG | 3920 fluorescence intensity (a.u.)
22 | CAAAATACTCAAGCGGCGGCATTGTCATCTTCCTCCTCCCCGGAGTCACCTAGTGCAG | 3550 fluorescence intensity (a.u.)
23 | GCGAAGCAACATGCTGCTGCTCAAGAGGAGGAAGATGGTGCGGAGTCACCTAGTGCAG | 3350 fluorescence intensity (a.u.)
24 | TACAGATCGATGCGACACTCTGACACGTTACGCTCTCTCTCGGAGTCACCTAGTGCAG | 6440 fluorescence intensity (a.u.)
25 | AGTTCAAGAAAACTTTATATTCAAACAAGAAAATTGGGGCCGGAGTCACCTAGTGCAG | 40900 fluorescence intensity (a.u.)
26 | GATGGGCCCACCCGTCATCCACACGAGGGCCACGCCTTGCCGGAGTCACCTAGTGCAG | 3380 fluorescence intensity (a.u.)
27 | GTGTGTGTGTGTGCTGCGTGTGCGTGTGCGCGCGCGTGCCCGGAGTCACCTAGTGCAG | 5210 fluorescence intensity (a.u.)

Row | Sequence | binding signal
28 | AAAAGCCCACCACCACCCAACCCGCCCAACGCCACGTCACCGGAGTCACCTAGTGCAG | 24800 fluorescence intensity (a.u.)
29 | GAAGATAGTACTAACTATATTTTGTAACGGAGAGATTGTTCGGAGTCACCTAGTGCAG | 4130 fluorescence intensity (a.u.)
30 | TCACCCCTGAGAAAGACACGTCTTTCTGGTTTAATCCATTCGGAGTCACCTAGTGCAG | 3620 fluorescence intensity (a.u.)
31 | AGGTTCGCAGTTCCACGCATCCCACCATCACCACACCACGCGGAGTCACCTAGTGCAG | 5160 fluorescence intensity (a.u.)
32 | GGTTTAGACGTGGCGGTGGTGGGTGGCGTACGTTTGGGTTCGGAGTCACCTAGTGCAG | 5180 fluorescence intensity (a.u.)
33 | TGGAGTAAACGATGAATACATGTTATAATAGTGTAGATTGCGGAGTCACCTAGTGCAG | 65100 fluorescence intensity (a.u.)
34 | CGTACGGATATGCCCACGTGGCGAAGTCCCACGACGCCACCGGAGTCACCTAGTGCAG | 9930 fluorescence intensity (a.u.)
35 | GCCGCCGCTGTCGCCATCCACGCTCCGAGCGCCACTGCCACGGAGTCACCTAGTGCAG | 3490 fluorescence intensity (a.u.)
36 | ATAGTGGTTTTGGCTGACGTGGCGCCTACGTGGCTAATTTCGGAGTCACCTAGTGCAG | 19600 fluorescence intensity (a.u.)
37 | GAGAGGGGAAGGGCGCTAGTAAGAAGCGCTAAGGGATGAGCGGAGTCACCTAGTGCAG | 3180 fluorescence intensity (a.u.)
38 | TAGAGCGCCACATGACATCTTAGAAGCGTTTGTAGGAGTACGGAGTCACCTAGTGCAG | 30400 fluorescence intensity (a.u.)
39 | TTGGGAGGGAGAGTGGTAAAGGGTGCTGGGGCTTTGGCTGCGGAGTCACCTAGTGCAG | 4250 fluorescence intensity (a.u.)
40 | GGCAAACCAGTAACTAGAAACCACGTTATTCAAAAGCATTCGGAGTCACCTAGTGCAG | 3940 fluorescence intensity (a.u.)
41 | AACACACTAGTAATACGAATCTGAATATGGTACTAGGATACGGAGTCACCTAGTGCAG | 64200 fluorescence intensity (a.u.)
42 | AAGGGCAGCTCAGTCATGGCTGCCACGAGGACAGATGTGGCGGAGTCACCTAGTGCAG | 4760 fluorescence intensity (a.u.)
43 | AGCAGAGTGATCTCTGATGGTCACGGGCCGAGAAGGGAAGCGGAGTCACCTAGTGCAG | 45700 fluorescence intensity (a.u.)
44 | TAAATAATTGCCATTGCCATGCTGCCACGTGTCATGGGACCGGAGTCACCTAGTGCAG | 49900 fluorescence intensity (a.u.)
45 | TTCTTTTCCCATGGCCTCTGACTATGACATTATTTAAACACGGAGTCACCTAGTGCAG | 3440 fluorescence intensity (a.u.)
46 | CGCTGTGGTGTGCAGCGGCGGTGCCACGTCCCTATTTAAACGGAGTCACCTAGTGCAG | 10900 fluorescence intensity (a.u.)
47 | TAGTCCTCCTTGGCTACGGTGTCATAGATCGAGGCCTCCGCGGAGTCACCTAGTGCAG | 50200 fluorescence intensity (a.u.)
48 | CTTCTCCTGCATGGCAAGTCGCTGATCACAACTACGCATCCGGAGTCACCTAGTGCAG | 3610 fluorescence intensity (a.u.)
49 | ACCAAATTTTAGCAATACCAAAATTTTGGCATAGTTGCCACGGAGTCACCTAGTGCAG | 7010 fluorescence intensity (a.u.)
50 | TTCTTTGGTGGGTGCCACGTAGGAGAAACCCAGCAGGAGTCGGAGTCACCTAGTGCAG | 12000 fluorescence intensity (a.u.)
51 | CGGGAGAGAGGATCGGGAGAGATAGGGTTAGGGTTAGGGTCGGAGTCACCTAGTGCAG | 3320 fluorescence intensity (a.u.)
52 | TGAGCCCATTCTATCTTGTACCAATTTGTGGGATATGGCCCGGAGTCACCTAGTGCAG | 41000 fluorescence intensity (a.u.)
53 | ACATATAATTGCCACGTCAGCGCCACATCAATGCCACGTGCGGAGTCACCTAGTGCAG | 26100 fluorescence intensity (a.u.)
54 | TTAGTGTCTGCATTGGATATGAGTCACGGGTTCTTGGTTACGGAGTCACCTAGTGCAG | 12600 fluorescence intensity (a.u.)
